# Laboratory results as given in PubChem BioAssay.
# Results filed as inconclusive are left out. The source made the active and inactive calls.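 Rule for the calls, unless noted: active = percent response above a set limit, the screen-wide mean plus 3 SD (cut at about 130% in these data); inactive = the rest.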
# Tests used:
# [1] = rapamycin-like changes in RPL19A-GFP expression – cell-based, S. cerevisiae, multiplex flow cytometry, primary screen (AID 1862; in the data active = percent of DMSO control GFP below about 86%;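 note: lower values mimic rapamycin by blocking the RPL19A rise seen in DMSO cells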); settings: S. cerevisiae RPL19A-GFP strain, flow cytometry fluorescence, 3 h; at 10 µM; stronger effect = lower value
# [2] = TOR pathway GLN3 branch reporter MEP2-GFP changes – S. cerevisiae, multiplex flow cytometry, primary screen (AID 1867;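 active = GFP response, as percent of the DMSO control, above the screen-wide mean plus 3 SD, about 139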;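 note: median GFP channel fluorescence of barcode-gated MEP2-GFP cells measured by flow cytometry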); settings: S. cerevisiae MEP2-GFP strain, 3 h, at 10 µM, stronger effect = higher value, 100% means same as DMSO wells
# [3] = TOR pathway RTG branch CIT2 reporter changes – S. cerevisiae, GFP fusion, multiplex flow cytometry, primary screen (AID 1870);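 note: barcoded CIT2-GFP strain pooled with four other GFP strains with rapamycin as positive control; median GFP fluorescence per well over plate mean of DMSO wells so 100% = DMSO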; settings: S. cerevisiae CIT2-GFP expression, 3 h, at 10 µM, stronger effect = higher value
# [4] = TOR pathway LAP4-GFP level changes – S. cerevisiae, multiplex flow cytometry, primary screen (AID 1873;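 active = GFP signal, as percent of the solvent control, above the screen mean plus 3 SD, about 149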); settings: S. cerevisiae LAP4-GFP expression, 3 h, at 10 µM, stronger effect = higher value
# [5] = yeast AGP1-GFP level changes, GLN3 branch – cell-based, multiplex flow cytometry, S. cerevisiae, primary screen (AID 1887;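 active = GFP signal above the screen-wide mean plus 3 SD, that is over about 124.5% of the solvent control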;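 note: AGP1-GFP fusion strain of S. cerevisiae within a five-strain barcoded multiplex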); settings: 3 h, at 10 µM, stronger effect = higher value
# [6] = reduced mouse 2C T cell binding to pMHC/ICAM-1 vesicles – MLPCN validation set, flow cytometry, LFA-1/ICAM-1 modulator project, pilot screen (AID 2523;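 active = response below a set limit, under 55% cells CD8-positive and vesicle-bound, and CD8 cells' 90th-percentile brightness under 279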;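 for vesicle binding response: mean PE anti-B7-1 fluorescence of CD8+ cells relative to row control; 100% = QL9-loaded vesicles with DMSO vehicle in the same plate row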); settings: 2C mouse CD8+ T cells, at 7 µM, stronger effect = lower value; double positive events: measured here: CD8+/vesicle+ event percentage
# [7] = target: Integrin beta-1 (Homo sapiens) + Integrin alpha-4 (Homo sapiens) (UniProt P13612+P05556); assay: alpha4beta1 integrin LIBS antibody binding reduction – U937 cells, HUTS-21 mAb, flow cytometry, validation set, VLA-4 allosteric modulator project, pilot screen (AID 2674;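 active = inhibition above 50%, about 3 SD of the validation set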;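 note: antibody binding induced by the VLA-4 ligand LDV present at three times its Kd; 0% = LDV ligand with antibody and no compound and 100% = antibody without LDV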); settings: HUTS-21 LIBS mAb binding, at 6.7 µM, stronger effect = higher value, binding induced by LDV ligand
# [8] = calorie-restriction mimetic ROS inhibitors, yeast – validation compound set, pilot screen (AID 2706;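 active = superoxide response below 65% of plate, a cut near 3 SD across the whole screen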;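 note: yeast exposed to compound for one week at 30 degrees C before staining; 100% = mean of all compound wells on the same plate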); settings: S. cerevisiae aging, superoxide DHE fluorescence; at 10 µM; stronger effect = lower value
# [9] = target: Beta-adrenergic receptor kinase 1 (Homo sapiens) (UniProt P25098); assay: GRK2 binders displacing RNA aptamer, biochemical, validation, human GRK2, bead flow cytometry (AID 488806;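 active = aptamer binding inhibition above 30%, about 3 SD of noise from non-fluorescent compounds; inactive = inhibition at or below 30%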); settings: bead-bound GRK2, FAM-aptamer displacement, at 10 µM, stronger effect = higher value
# [10] = target: Beta-2 adrenergic receptor (Homo sapiens) (UniProt P07550); assay: agonist-induced loss of surface beta2AR – cell-based, FAP fluorogen, flow cytometry, validation set, pilot screen (AID 504459;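 active = percent response above 42, roughly 3 SD of non-fluorescent test compounds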;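 note: agonist-driven loss of surface beta2AR via internalization measured by FAP dye flow cytometry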); settings: Am2.2-beta2AR cells, at 10 µM, stronger effect = higher value
# [11] = target: AP-2 complex subunit beta (Homo sapiens) (UniProt P63010); assay: beta-arrestin/AP2 interaction blockers – biochemical, validation set, GST-AP2 beads, flow cytometry, pilot screen (AID 504541;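 active = inhibition above 54%, about 3 SD of non-fluorescent compounds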;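 note: AP2 carries R879A mutation and is captured from E. coli lysate; bead-bound FITC arrestin peptide fluorescence measuring arrestin peptide binding to AP2; 0% = DMSO wells and 100% = excess unlabeled arrestin peptide control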); settings: FITC arrestin peptide, at 10 µM, stronger effect = higher value, AP2 beta2 appendage fragment, R879A mutant
# [12] = cytosolic pH regulators acting via V-ATPase – S. cerevisiae, pHLuorin, HTS validation (AID 504600; in the data active = response above about 15%;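 note: plate controls were DMSO for no effect and reference compound for full effect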); settings: V-ATPase proton transport, at 10 µM, stronger effect = higher value
# [13] = test system: anti-desmoglein-3 scFv antibody binding to human DSG3; assay: blockers of pathogenic pemphigus antibody–desmoglein-3 binding – biochemical, validation compound set, bead-based, flow cytometry, pilot screen (AID 588368;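 active = binding below the plate cutoff, the plate median minus 3 SD, with a reading above zero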;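 note: signal is the median channel fluorescence of bead-bound GFP antibody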); settings: Protein G beads, DSG3-Fc, scFv-GFP binding, at 10 µM, stronger effect = lower value
# [14] = Nile Red efflux blockade in pump-expressing yeast – validation compound set, multiplex, phenotypic, pilot screen (AID 588506;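 active = efflux inhibition above 0.42, the validation set average plus 4 SD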;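 note: Nile Red retained in cells so higher fluorescence means more efflux inhibition; 0 = negative control wells and 1 = enniatin B 25 µM full block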); settings: S. cerevisiae pump-expressing triplex, Nile Red efflux flow cytometry; at 10 µM; stronger effect = higher value; the pumps come from Candida albicans
# [15] = target: ATP-binding cassette sub-family B member 6 (Homo sapiens) (UniProt Q9NP58); assay: blockers of ABCB6-driven porphyrin uptake – K562-ABCB6 cells, flow cytometry, validation set, pilot screen (AID 588550;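 active = inhibition above the screen-wide mean plus 3 SD, about 51%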;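 note: 0% = DMSO wells and 100% = benzethonium chloride 70 µM positive control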); settings: K562-ABCB6 porphyrin accumulation, 1 h, at 10 µM, stronger effect = higher value
# [16] = AML differentiation inducers, ER-HoxA9 marrow cells – cell-based, GFP/MAC1 double positive, flow cytometry, validation set, primary screen (AID 588685;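 active = differentiation response of at least 50%, scaled between solvent and reference control, from cells with both markers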;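 note: compound exposure lasts four days before antibody staining and flow analysis; 0% = DMSO wells and 100% = 5 µM fulvestrant positive control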); settings: stronger effect = higher value, normalized: vehicle 0, fulvestrant 100
# Beta-2 adrenergic receptor (Homo sapiens), sequence (P07550 whole entry, looked up): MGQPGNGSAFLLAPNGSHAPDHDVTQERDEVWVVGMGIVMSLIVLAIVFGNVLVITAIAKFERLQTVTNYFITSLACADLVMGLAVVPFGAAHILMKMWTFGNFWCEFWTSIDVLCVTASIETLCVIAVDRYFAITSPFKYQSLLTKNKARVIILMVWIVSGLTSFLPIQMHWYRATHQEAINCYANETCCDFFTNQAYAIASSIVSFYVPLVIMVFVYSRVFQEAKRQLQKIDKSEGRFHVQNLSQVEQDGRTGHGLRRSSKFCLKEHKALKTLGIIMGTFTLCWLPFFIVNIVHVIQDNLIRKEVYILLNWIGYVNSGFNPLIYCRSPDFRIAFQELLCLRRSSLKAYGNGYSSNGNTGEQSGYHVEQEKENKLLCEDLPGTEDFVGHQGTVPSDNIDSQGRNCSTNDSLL
# ATP-binding cassette sub-family B member 6 (Homo sapiens), sequence (Q9NP58 whole entry, looked up): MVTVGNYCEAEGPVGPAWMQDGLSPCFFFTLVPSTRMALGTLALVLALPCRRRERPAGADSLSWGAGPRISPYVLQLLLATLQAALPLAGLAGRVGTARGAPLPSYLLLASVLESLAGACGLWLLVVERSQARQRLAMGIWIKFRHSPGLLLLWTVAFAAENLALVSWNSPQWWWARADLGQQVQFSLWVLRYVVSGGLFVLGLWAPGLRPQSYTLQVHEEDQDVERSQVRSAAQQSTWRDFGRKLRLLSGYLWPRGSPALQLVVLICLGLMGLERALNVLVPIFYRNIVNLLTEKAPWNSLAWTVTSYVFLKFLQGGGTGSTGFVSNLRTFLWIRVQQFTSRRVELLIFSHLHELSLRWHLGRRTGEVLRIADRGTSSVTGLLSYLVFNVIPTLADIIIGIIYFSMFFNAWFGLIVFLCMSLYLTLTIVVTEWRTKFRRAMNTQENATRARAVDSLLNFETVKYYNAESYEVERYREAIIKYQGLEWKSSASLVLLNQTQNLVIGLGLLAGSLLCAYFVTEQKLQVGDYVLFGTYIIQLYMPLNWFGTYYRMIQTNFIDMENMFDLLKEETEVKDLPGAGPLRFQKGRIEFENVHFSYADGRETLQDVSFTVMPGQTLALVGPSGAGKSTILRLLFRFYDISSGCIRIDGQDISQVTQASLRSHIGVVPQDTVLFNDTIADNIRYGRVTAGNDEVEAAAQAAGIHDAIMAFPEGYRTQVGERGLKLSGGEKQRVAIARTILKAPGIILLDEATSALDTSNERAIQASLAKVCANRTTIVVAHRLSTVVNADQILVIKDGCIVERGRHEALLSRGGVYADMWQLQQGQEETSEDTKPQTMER
# AP-2 complex subunit beta (Homo sapiens), sequence (P63010 whole entry, looked up, the tested form may be a part, one chain of several): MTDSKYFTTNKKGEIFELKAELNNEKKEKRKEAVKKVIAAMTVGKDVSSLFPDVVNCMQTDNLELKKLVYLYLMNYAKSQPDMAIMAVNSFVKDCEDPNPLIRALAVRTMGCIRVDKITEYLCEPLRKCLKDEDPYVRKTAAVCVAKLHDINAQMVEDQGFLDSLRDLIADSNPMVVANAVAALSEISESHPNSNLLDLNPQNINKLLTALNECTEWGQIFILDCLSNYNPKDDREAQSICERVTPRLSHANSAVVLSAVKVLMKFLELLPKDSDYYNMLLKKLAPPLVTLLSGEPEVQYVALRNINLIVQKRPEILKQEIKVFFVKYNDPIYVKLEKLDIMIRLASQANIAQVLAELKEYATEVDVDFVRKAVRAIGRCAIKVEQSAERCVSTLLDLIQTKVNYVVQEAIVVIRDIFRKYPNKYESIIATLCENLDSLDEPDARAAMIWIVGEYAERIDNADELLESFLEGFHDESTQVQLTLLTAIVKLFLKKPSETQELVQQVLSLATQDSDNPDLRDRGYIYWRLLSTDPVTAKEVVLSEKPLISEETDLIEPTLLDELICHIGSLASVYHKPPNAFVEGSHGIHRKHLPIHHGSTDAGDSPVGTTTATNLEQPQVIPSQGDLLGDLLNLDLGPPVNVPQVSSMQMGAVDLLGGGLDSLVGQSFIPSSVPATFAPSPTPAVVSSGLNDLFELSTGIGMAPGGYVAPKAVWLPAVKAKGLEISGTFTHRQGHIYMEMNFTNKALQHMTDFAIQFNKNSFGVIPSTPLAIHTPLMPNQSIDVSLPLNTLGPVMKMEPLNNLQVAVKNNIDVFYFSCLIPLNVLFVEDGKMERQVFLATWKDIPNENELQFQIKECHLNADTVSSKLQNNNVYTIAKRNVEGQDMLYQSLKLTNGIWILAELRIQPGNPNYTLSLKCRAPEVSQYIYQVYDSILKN
# Integrin beta-1 (Homo sapiens) + Integrin alpha-4 (Homo sapiens), sequence (P05556 whole entry, looked up): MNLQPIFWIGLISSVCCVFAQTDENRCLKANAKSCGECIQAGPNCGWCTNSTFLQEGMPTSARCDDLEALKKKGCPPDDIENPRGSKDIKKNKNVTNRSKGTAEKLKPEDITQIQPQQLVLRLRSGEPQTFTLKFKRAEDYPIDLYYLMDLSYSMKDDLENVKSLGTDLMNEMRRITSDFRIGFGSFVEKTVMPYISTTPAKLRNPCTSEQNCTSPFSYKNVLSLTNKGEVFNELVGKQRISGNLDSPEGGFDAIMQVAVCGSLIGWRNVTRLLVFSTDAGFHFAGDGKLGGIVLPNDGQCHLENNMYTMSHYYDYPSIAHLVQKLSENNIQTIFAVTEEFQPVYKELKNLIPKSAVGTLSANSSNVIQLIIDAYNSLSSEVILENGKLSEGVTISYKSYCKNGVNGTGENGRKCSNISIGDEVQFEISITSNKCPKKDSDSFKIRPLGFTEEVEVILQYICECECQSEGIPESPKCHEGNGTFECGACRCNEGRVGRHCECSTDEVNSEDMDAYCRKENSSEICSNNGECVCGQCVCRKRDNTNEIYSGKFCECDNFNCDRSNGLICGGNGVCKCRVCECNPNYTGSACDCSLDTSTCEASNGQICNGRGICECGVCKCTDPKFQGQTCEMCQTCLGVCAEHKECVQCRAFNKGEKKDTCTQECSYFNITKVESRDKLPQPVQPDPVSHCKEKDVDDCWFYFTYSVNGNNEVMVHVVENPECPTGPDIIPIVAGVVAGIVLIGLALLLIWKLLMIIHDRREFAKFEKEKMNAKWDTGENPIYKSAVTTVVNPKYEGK
# Integrin beta-1 (Homo sapiens) + Integrin alpha-4 (Homo sapiens), sequence (P13612 whole entry, looked up): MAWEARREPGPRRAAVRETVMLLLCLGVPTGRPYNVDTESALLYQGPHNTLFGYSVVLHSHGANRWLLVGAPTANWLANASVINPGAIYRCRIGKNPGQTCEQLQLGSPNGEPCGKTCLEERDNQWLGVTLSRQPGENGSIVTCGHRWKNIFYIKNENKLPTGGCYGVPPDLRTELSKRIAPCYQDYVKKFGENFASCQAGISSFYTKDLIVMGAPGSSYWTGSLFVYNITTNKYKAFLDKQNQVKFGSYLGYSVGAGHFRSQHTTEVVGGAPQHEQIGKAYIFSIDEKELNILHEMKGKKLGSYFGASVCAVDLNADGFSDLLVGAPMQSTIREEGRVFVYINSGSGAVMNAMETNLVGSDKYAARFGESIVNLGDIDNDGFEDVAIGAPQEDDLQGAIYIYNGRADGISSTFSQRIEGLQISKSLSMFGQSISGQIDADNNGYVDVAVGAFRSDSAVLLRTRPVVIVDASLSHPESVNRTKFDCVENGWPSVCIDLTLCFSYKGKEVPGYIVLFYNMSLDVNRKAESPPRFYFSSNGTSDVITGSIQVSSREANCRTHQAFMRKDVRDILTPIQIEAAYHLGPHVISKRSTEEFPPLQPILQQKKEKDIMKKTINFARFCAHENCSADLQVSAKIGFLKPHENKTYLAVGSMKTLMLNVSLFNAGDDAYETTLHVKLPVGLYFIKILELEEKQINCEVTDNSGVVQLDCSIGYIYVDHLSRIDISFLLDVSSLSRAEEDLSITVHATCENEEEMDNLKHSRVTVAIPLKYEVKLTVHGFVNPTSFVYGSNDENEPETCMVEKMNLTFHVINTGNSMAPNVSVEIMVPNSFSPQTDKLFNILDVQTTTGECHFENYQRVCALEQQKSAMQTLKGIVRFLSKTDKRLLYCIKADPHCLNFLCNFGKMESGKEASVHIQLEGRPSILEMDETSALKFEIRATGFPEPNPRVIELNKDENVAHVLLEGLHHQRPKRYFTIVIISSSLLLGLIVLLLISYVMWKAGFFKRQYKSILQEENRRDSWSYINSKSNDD
# Beta-adrenergic receptor kinase 1 (Homo sapiens), sequence (P25098 whole entry, looked up): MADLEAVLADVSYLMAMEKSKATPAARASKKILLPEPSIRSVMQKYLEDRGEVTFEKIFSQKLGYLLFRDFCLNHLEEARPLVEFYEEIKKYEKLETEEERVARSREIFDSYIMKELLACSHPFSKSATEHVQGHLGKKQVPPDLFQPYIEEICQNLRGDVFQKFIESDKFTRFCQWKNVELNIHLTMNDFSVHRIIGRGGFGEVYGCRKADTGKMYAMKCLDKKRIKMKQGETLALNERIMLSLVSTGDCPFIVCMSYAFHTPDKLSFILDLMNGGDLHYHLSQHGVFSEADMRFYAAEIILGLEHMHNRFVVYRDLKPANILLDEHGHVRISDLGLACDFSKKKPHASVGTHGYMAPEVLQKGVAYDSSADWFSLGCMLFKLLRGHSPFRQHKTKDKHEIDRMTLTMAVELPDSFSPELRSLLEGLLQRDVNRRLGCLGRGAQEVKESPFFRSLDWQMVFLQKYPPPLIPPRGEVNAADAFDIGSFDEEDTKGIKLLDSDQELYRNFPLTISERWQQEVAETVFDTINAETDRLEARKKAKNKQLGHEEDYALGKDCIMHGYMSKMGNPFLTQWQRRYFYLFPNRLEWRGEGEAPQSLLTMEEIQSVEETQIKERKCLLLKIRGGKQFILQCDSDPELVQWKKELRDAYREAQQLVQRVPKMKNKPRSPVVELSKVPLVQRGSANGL
Structure (SMILES),percent of DMSO control GFP [1],GFP response vs DMSO [2],percent response of DMSO control [3],GFP response vs DMSO [4],"GFP response, % of DMSO [5]",double positive events [6] [%],vesicle binding response [6],inhibition [7],superoxide response (% of plate) [8],aptamer binding inhibition [9],response [10],inhibition [11],response [12],binding (% of control) [13],efflux inhibition (fraction of control) [14],inhibition [15],differentiation response [16]
CCn1cc(CN2N=C(C)CC2c2ccccc2)c(C)n1 (stereo not drawn),95.6% (inactive),120% (inactive),92.9% (inactive),116% (inactive),97.2% (inactive),60.6,87.5% (inactive),-7.25% (inactive),106% (inactive),3% (inactive),7.08% (inactive),-1.16% (inactive),1.03% (inactive),103% (inactive),-0.28 (inactive),3% (inactive),-29.6% (inactive)
OC(CCCN1CCC(O)(c2ccc(Cl)cc2)CC1)c1ccc(F)cc1 (stereo not drawn),99.6% (inactive),103% (inactive),108% (inactive),101% (inactive),106% (inactive),49.2,168% (inactive),-14.5% (inactive),96% (inactive),-3% (inactive),5.29% (inactive),-4.86% (inactive),-0.08% (inactive),104% (inactive),-0.005 (inactive),-1% (inactive),10.1% (inactive)
c1ccc(CNc2ncnc3nc[nH]c23)cc1,103% (inactive),104% (inactive),90.8% (inactive),90.1% (inactive),97.8% (inactive),63.6,581% (inactive),9.92% (inactive),93.5% (inactive),6% (inactive),1.86% (inactive),-1.71% (inactive),-1.37% (inactive),94.8% (inactive),0.11 (inactive),3% (inactive),7.09% (inactive)
Cc1cc(Cl)cc2c1NC(=O)[C@]21[C@@H]2C(=O)N(Cc3ccccc3)C(=O)[C@@H]2[C@@H]2CCCN21,96.2% (inactive),95.7% (inactive),90.5% (inactive),102% (inactive),99.6% (inactive),63.7,154% (inactive),-232% (inactive),95.7% (inactive),6% (inactive),-4.55% (inactive),-2.45% (inactive),3.96% (inactive),104% (inactive),0.08 (inactive),-22% (inactive),-14.8% (inactive)
CC(C)[C@H]1CN(C)CCN1Cc1cn(C)nc1-c1cccc(Cl)c1,105% (inactive),104% (inactive),98.9% (inactive),90.1% (inactive),102% (inactive),58.1,48.9% (inactive),3.7% (inactive),104% (inactive),-1% (inactive),-4.02% (inactive),19.9% (inactive),-0.96% (inactive),99.3% (inactive),0.3 (inactive),1% (inactive),3.18% (inactive)
O=C(CC1SC(=O)NC1=O)Nc1ccc(Cl)cc1 (stereo not drawn),101% (inactive),104% (inactive),108% (inactive),98% (inactive),108% (inactive),65.3,193% (inactive),6.95% (inactive),116% (inactive),-1% (inactive),2.95% (inactive),1.72% (inactive),1.59% (inactive),100% (inactive),-0.205 (inactive),-3% (inactive),-16.3% (inactive)
NC(N)=NC(N)=NCCc1ccccc1,101% (inactive),112% (inactive),100% (inactive),94% (inactive),100% (inactive),59.4,210% (inactive),3.7% (inactive),105% (inactive),0% (inactive),-4.33% (inactive),7.19% (inactive),-3.91% (inactive),88.8% (inactive),0.24 (inactive),-4% (inactive),-8.55% (inactive)
CC12COC3(C(=O)Nc4ccc(F)cc4)CC1CCC32C (stereo not drawn),94.2% (inactive),126% (inactive),107% (inactive),73.7% (inactive),85.9% (inactive),65.7,157% (inactive),8.4% (inactive),99.2% (inactive),1% (inactive),-12.6% (inactive),-2.28% (inactive),-3.14% (inactive),102% (inactive),0.3 (inactive),10% (inactive),-1.64% (inactive)
Cc1ccccc1C(=O)Nc1ccccc1C(=O)NCC(C)C,100% (inactive),107% (inactive),104% (inactive),118% (inactive),108% (inactive),63.7,208% (inactive),7.4% (inactive),118% (inactive),3% (inactive),-22.2% (inactive),35.6% (inactive),-2.23% (inactive),99.9% (inactive),0 (inactive),-1% (inactive),2.89% (inactive)
